The source made the active and inactive calls.

For eight molecules, composite z-score and z-score results are on record in PubChem BioAssay.

Assay [1] has as its system Wnt5a (protein binding on small-molecule microarray). Nature of the assay: small molecules binding Wnt5a protein – biophysical, small-molecule microarray, 635/667 nm fluorescence, primary screen (AID 1142).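 Note: fluorescence read at 667 nm with signal to noise per printed feature.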 Conditions: 635 nm fluorescence, higher = more signal.
Assay [2] is described as follows: ATP-based viability of Huh7 replicon cells – cell-based, CellTiter-Glo luminescence, basal, 48 h, cytotoxicity control for HCV replication inhibitor project, primary screen (AID 1143).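 Note: Huh7 hepatoma cells carrying a hepatitis C replication reporter with no stimulus; test concentration not given here.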 As to conditions: higher = more signal, called active from +8 up or from −8 down. (A replicon is a self-replicating genome or part of one, used to study replication in cells.)
Assay [3] in a line: basal CRE-LacZ reporter activity in PC12 – cell-based, unstimulated, primary screen (AID 1145). Conditions: no forskolin, luminescence, 4.5 h, higher = more signal, called active from +8 up or from −8 down.
The nature of assay [4]: forskolin-driven CRE-LacZ activity in PC12 – cell-based, CRE-LacZ reporter, forskolin-stimulated, primary screen (AID 1146).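 Note: PC12 cells with 6xCRE LacZ reporter stimulated by forskolin 10 µM; beta-galactosidase reporter signal reflecting CREB driven transcription.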 As to conditions: luminescence, 4.5 h, higher = more signal, called active from +8 up or from −8 down.
Assay [5] concerns the target Streptavidin (Streptomyces avidinii) (UniProt P22629). Nature of the assay: compounds binding control protein streptavidin – biophysical, small-molecule microarray, 635/667 nm fluorescence, artefact control for SMM compound annotation, primary screen (AID 1147).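 Note: signal reflects streptavidin binding to arrayed compounds as a control protein.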 As to conditions: higher = more signal.
Assay [6] in a line: probe aInhba binding on compound microarray – biochemical, small-molecule microarray, 635/667 nm fluorescence, primary screen (AID 1148).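 Note: score merges 667nm spot fluorescence with signal-to-noise for antibody binding to printed compounds.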 Conditions: higher = more signal.
The target of assay [7] is Torsin-1A (Homo sapiens) (UniProt O14656). In words: TOR1A wild-type binding on microarray – cell lysate, small-molecule microarray, lysate, 635/667 nm, primary screen (AID 1149). Conditions: COS7 hTOR1A-WT lysate, 635 nm fluorescence, higher = more signal.
For assay [8] the target is unchanged. Nature of the assay: torsin A mutant lysate binding on microarrays – cell lysate, small-molecule microarray, COS7 lysate, 635/667 nm fluorescence, primary screen (AID 1150).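 Note: score pools 667 nm emission and signal to noise measuring lysate protein binding.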 Conditions: COS7 hTOR1A mutant lysate, 635 nm fluorescence, higher = more signal.
Assay [9] deals with Sonic hedgehog protein (Shh). In words: Sonic hedgehog microarray binding compounds – biochemical, small-molecule microarray, 635/667 nm fluorescence, primary screen (AID 1151).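 Note: Shh protein binding to compounds spotted on small-molecule microarray slides; score combines spot fluorescence intensity with signal-to-noise across triplicate slides.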 Conditions: 635 nm fluorescence, higher = more signal.
Assay [10] can be described thus: optical density shifts of acrAB sulA E. coli – strain DRC41, OD650, 48 h, E. coli filamentation inducer project, primary screen (AID 1152).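 Note: E. coli MC1000 strain DRC41 lacking acrAB efflux pump and sulA.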 Conditions: higher = more signal, called active from +8 up or from −8 down.
The nature of assay [11]: probe aLefty1 binding on compound microarray – biochemical, small-molecule microarray, 635/667 nm fluorescence, primary screen (AID 1153).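 Note: score merges spot fluorescence with signal-to-noise ratio from the scanned slide images.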 Conditions: higher = more signal.
Assay [12] can be described thus: plasmodial surface anion channel blockers, osmotic lysis – cell-based, P. falciparum Indochina, OD700, 1 h, primary screen (AID 1154). Conditions: P. falciparum Indochina infected RBC osmotic lysis, higher = more signal, called active from +8 up or from −8 down.
Assay [13] is described as follows: plasmodial surface anion channel blockers, osmotic lysis – cell-based, P. falciparum Indochina, OD700, 2 h, primary screen (AID 1155).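 Note: lysis reports solute entry through the parasite surface anion channel PSAC.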 Conditions: P. falciparum Indochina infected erythrocytes, higher = more signal, called active from +8 up or from −8 down.
Assay [14] can be described thus: changes in parasitized red cell lysis, either direction – P. falciparum Indochina, OD700, 3 h, PSAC antagonist project, primary screen (AID 1156). As to conditions: P. falciparum-infected erythrocytes, osmotic lysis, higher = more signal, called active from +8 up or from −8 down.
Assay [15] in a line: plasmodial surface anion channel blockers, osmotic lysis – cell-based, P. falciparum Indochina, OD700, 18 h, primary screen (AID 1157). As to conditions: P. falciparum Indochina infected erythrocytes, osmotic lysis OD700, 18 h; higher = more signal, called active from +8 up or from −8 down.
A short description of assay [16]: S6 kinase pathway phospho-S6 level changes – cell-based, A549, cytoblot, luminescence, serum-stimulated, primary screen (AID 1158).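 Note: serum-stimulated A549 lung adenocarcinoma cells; signal is phosphorylated S6 detected by cytoblot immunostaining with HRP secondary.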 Conditions: 5 h, higher = more signal.
In assay [17] the target is NADPH oxidase 2 (Homo sapiens) (UniProt P04839). In words: compounds shifting NOX2 Amplex Red fluorescence – cell-based, HEK293-NOX2, PMA-stimulated, NOX inhibitor project, primary screen (AID 1159). Note: test concentration not given here. As to conditions: 45 min, higher = more signal, called active from +8 up or from −8 down.
Assay [18] deals with NADPH oxidase 4 (Homo sapiens) (UniProt Q9NPH5). Nature of the assay: compounds shifting NOX4 Amplex Red fluorescence – cell-based, HEK293-NOX4, tetracycline-induced, NOX inhibitor project, primary screen (AID 1160). As to conditions: HEK293-NOX4, Amplex Red H2O2 fluorescence, 45 min; higher = more signal, called active from +8 up or from −8 down.
Assay [19] addresses NADPH oxidase 5 (Homo sapiens) (UniProt Q96PH1). Nature of the assay: compounds shifting NOX5 Amplex Red fluorescence – cell-based, HEK293-NOX5, NOX inhibitor project, primary screen (AID 1161). As to conditions: HEK293-NOX5, ionomycin, 45 min, higher = more signal.
Assay [20] in a line: compound effects on lung adenocarcinoma cell viability – A549, calcein-AM fluorescence, 48 h, basal, profiling panel (AID 1162). Note: test concentration not given here. As to conditions: higher = more signal.

NADPH oxidase 2 (Homo sapiens), sequence (P04839 whole entry, looked up): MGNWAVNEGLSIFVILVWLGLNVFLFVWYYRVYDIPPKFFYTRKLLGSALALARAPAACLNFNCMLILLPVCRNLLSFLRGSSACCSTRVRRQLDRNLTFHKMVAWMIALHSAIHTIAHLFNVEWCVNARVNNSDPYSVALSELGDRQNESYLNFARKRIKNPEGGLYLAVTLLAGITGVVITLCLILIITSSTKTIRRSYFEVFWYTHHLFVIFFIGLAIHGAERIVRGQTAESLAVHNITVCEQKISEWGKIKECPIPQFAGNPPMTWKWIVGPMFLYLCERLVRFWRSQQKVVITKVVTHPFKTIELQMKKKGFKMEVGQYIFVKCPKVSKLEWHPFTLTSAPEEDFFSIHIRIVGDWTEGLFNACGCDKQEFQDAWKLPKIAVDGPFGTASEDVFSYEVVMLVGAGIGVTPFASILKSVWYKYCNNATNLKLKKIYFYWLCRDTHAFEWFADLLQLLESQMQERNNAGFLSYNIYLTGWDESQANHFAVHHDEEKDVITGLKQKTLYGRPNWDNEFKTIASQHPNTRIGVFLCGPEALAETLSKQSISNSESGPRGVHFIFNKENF
NADPH oxidase 4 (Homo sapiens), sequence (Q9NPH5 whole entry, looked up): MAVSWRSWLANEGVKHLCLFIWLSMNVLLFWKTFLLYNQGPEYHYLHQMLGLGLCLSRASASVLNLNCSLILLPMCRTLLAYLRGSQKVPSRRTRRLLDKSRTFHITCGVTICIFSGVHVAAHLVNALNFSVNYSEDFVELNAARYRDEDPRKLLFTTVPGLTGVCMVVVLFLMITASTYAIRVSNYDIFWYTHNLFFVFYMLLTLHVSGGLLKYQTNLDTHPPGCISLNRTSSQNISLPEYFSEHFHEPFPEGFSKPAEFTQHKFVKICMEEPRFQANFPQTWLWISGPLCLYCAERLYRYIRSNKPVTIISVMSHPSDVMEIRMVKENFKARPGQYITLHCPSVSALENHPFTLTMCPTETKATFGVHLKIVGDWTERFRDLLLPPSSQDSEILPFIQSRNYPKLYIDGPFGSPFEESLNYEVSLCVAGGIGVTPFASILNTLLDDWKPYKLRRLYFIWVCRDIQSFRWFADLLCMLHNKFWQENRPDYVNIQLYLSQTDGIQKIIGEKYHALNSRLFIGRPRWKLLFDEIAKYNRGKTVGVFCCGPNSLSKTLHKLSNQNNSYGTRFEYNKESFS
Streptavidin (Streptomyces avidinii), sequence (P22629 whole entry, looked up): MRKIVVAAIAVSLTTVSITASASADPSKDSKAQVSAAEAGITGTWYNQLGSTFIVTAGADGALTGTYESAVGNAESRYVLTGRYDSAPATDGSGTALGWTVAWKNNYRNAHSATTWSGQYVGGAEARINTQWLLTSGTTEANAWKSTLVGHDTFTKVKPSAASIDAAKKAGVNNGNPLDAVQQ
Torsin-1A (Homo sapiens), sequence (O14656 whole entry, looked up): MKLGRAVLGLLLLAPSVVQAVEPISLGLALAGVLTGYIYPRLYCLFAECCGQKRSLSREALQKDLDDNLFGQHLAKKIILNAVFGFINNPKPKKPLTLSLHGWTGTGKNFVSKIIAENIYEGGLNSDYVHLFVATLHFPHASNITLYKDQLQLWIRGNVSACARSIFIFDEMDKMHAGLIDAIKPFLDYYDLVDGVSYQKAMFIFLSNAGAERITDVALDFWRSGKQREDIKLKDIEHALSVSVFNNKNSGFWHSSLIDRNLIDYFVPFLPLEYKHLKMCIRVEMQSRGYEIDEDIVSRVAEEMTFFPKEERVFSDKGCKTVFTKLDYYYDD
NADPH oxidase 5 (Homo sapiens), sequence (Q96PH1 whole entry, looked up): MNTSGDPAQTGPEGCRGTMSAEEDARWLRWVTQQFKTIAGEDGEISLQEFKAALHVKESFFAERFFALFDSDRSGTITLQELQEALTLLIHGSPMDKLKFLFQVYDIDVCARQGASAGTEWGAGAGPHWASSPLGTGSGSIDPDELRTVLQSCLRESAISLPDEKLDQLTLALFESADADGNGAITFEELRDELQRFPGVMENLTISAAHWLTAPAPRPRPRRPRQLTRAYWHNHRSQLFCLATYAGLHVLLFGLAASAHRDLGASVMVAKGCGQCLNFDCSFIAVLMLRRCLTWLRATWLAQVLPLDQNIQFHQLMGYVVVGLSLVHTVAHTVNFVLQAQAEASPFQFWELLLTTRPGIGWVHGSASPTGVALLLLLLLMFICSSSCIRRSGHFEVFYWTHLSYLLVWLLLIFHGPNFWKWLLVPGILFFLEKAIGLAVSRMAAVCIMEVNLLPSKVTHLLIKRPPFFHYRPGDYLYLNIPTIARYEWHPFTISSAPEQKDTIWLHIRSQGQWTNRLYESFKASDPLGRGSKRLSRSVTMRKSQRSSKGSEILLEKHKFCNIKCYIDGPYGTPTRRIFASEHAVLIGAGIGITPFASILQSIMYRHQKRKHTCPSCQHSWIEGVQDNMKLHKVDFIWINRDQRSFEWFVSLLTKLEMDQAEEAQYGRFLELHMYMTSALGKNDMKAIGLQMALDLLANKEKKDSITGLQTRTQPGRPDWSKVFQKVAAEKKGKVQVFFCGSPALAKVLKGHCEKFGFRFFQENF

With `COc1ccc(C#Cc2ccc3c(c2)[C@]2(C(=O)N3)[C@H](c3ccc(O)cc3)N3[C@H](c4ccccc4)[C@H](c4ccccc4)OC(=O)[C@H]3[C@@H]2C(N)=O)cc1`, the composite z-score was 0.295 in assay [1]; -0.881 in [5]; -0.153 in assay [6]; 0.255 in the assay with Torsin-1A (Homo sapiens) [7]; -0.0088 with Torsin-1A (Homo sapiens) [8]; -0.301 in assay [9]. For the same molecule, the composite z-score in [11] was -0.147. The z-score in [2] is -5.1 (inactive); in assay [3], 0.209 (inactive); in [4] it was -0.532 (inactive); in assay [10], 1.63 (inactive); in assay [12], 2.89 (inactive); in assay [13], 1.58 (inactive). Moreover, the z-score in assay [14] was 0.672 (inactive); in assay [15] it was 1.23 (inactive); in assay [16], 0.76; in [17], 1.76 (inactive); in [18], -1.43 (inactive); in assay [19] it was 0.618. Moreover, the z-score in assay [20] was -1.55.

Turning to `COc1ccc(CCNC(=O)[C@@]2(Sc3ccc(C)cc3)CC(=O)N(Cc3ccccc3)[C@@H]2c2ccc(CO)cc2I)cc1`, the composite z-score in assay [1] is -0.221; in [5] it was -0.225; in assay [6], -0.24; in the assay with Torsin-1A (Homo sapiens) [7] it was 0.272; with Torsin-1A (Homo sapiens) [8] it was 0.192; in assay [9], -0.631. This molecule gave a composite z-score in assay [11] of -0.321. For the same molecule, the z-score in assay [2] is -1.9 (inactive); in assay [3], 1.13 (inactive); in assay [4], 1.72 (inactive); in assay [10], 1.15 (inactive); in [12] it was 12.6 (active); in assay [13], 1.57 (inactive). Also, the z-score in assay [14] is 0.0585 (inactive); in [15] it was 0.572 (inactive); in assay [16], -0.262; in [17], 1.82 (inactive); in [18], -1.14 (inactive); in assay [19], 1.78. The z-score in assay [20] is 0.648.

For the molecule `CCCCCCC#C[Si](O[C@H](c1ccccc1)c1cn(Cc2ccccc2)nn1)(C(C)C)C(C)C`, the composite z-score in assay [1] is -0.0163; in assay [5], 0.239; in assay [6] it was -0.128; in the assay with Torsin-1A (Homo sapiens) [7] it was 0.122; with Torsin-1A (Homo sapiens) [8], 0.345; in [9], 0.609. The molecule also gave a composite z-score in assay [11] of -0.101. In addition, the z-score in [2] is -1.53 (inactive); in [3], -1.23 (inactive); in [4], -1.35 (inactive); in [10], 3.05 (inactive); in [12], 1.66 (inactive); in [13], -0.226 (inactive). For the same molecule, the z-score in [14] was -0.0275 (inactive); in [15], -0.327 (inactive); in [16], 0.35; in assay [17], -0.941 (inactive); in assay [18] it was 0.369 (inactive); in assay [19], -1.87. The z-score in [20] is 1.68.

Take `COC(=O)C(CC#Cc1ccc2c(c1)[C@]1(C(=O)N2)[C@H](C(=O)O)[C@H]2C(=O)O[C@H](c3ccccc3)[C@H](c3ccccc3)N2[C@@H]1c1ccc(OCCO)cc1)C(=O)OC`: the composite z-score in assay [1] was 0.562; in [5], 1.25; in assay [6], 0.0714; with Torsin-1A (Homo sapiens) [7] it was 0.734; in the assay with Torsin-1A (Homo sapiens) [8] it was 1.06; in assay [9], 0.969. The composite z-score in assay [11] amounted to 0.305. Moreover, the z-score in assay [2] was -2.27 (inactive); in assay [3] it was -0.258 (inactive); in [4] it was -1.32 (inactive); in [10] it was 3.78 (inactive); in [12] it was 10 (active); in [13], 0.0825 (inactive). Also, the z-score in assay [14] was 0.646 (inactive); in assay [15], -2.18 (inactive); in assay [16], 2.47; in [17], 1.39 (inactive); in [18] it was 0.164 (inactive); in assay [19] it was 0.396. Moreover, in [20], the z-score was 2.54.

On to `CC(C)C[C@@H]1NC(=O)[C@@H]2C[C@H](C(=O)NCCCCCNC(=O)CS)[C@H](c3cccc(OCCO)c3)N2C1=O`, for which the composite z-score in assay [1] is 0.257; in [5], 0.811; in assay [6], 0.0207; with Torsin-1A (Homo sapiens) [7] it was 1.31; with Torsin-1A (Homo sapiens) [8], 0.824; in assay [9], 2.03. Also, in assay [11], the composite z-score stood at 0.348. The z-score in [2] is -1.59 (inactive); in assay [3] it was 0.147 (inactive); in assay [4], -1.09 (inactive); in [10] it was 1.8 (inactive); in assay [12], 3.21 (inactive); in [13], -0.422 (inactive). Moreover, the z-score in [14] is -1.74 (inactive); in assay [15], -1.93 (inactive); in assay [16] it was 0.955; in [17], 2.24 (inactive); in assay [18], 0.84 (inactive); in [19], 0.00283. Besides, in assay [20], the z-score was 0.221.

With `COCCOC(=O)N1C(=O)[C@@]2(c3cc(C#CCCO)ccc31)[C@H](c1ccccc1OCCO)N1[C@H](c3ccccc3)[C@H](c3ccccc3)OC(=O)[C@H]1[C@@H]2C(=O)NC[C@H](O)c1ccccc1`, the composite z-score in assay [1] amounted to 0.142; in assay [5], 0.506; in assay [6], 0.209; in the assay with Torsin-1A (Homo sapiens) [7], 1.94; with Torsin-1A (Homo sapiens) [8], 0.552; in assay [9], 1.56. For the same molecule, the composite z-score in [11] was -0.0222. For the same molecule, the z-score is -4.1 (inactive) in assay [2]; 1.42 (inactive) in assay [3]; -1.44 (inactive) in [4]; 2.96 (inactive) in [10]; 3.88 (inactive) in assay [12]; 0.965 (inactive) in [13]. The z-score is 0.673 (inactive) in assay [14]; 0.442 (inactive) in [15]; 2.31 in assay [16]; 1.59 (inactive) in [17]; 1.52 (inactive) in [18]; -0.0153 in [19]. In addition, in [20], the z-score is 2.07.

With `O=C1O[C@@H](c2ccccc2)[C@@H](c2ccccc2)N2[C@@H](c3ccc(OCCO)cc3)[C@]3(C(=O)Nc4ccc(C#CC5(O)CCCCCC5)cc43)[C@@H](C(=O)NC[C@H](O)c3ccccc3)[C@H]12`, the composite z-score was found to be 0.432 in assay [1]; 0.866 in assay [5]; 0.0827 in assay [6]; 1.2 with Torsin-1A (Homo sapiens) [7]; 0.711 in the assay with Torsin-1A (Homo sapiens) [8]; 0.855 in [9]. Also, in [11], the composite z-score was found to be 0.339. Moreover, the z-score in assay [2] was -3.51 (inactive); in [3], 0.0776 (inactive); in assay [4], -1.71 (inactive); in assay [10], 2.35 (inactive); in [12], 1.21 (inactive); in assay [13], 0.484 (inactive). Besides, the z-score in assay [14] was -0.206 (inactive); in assay [15], -0.863 (inactive); in assay [16], 1.13; in assay [17], 1.37 (inactive); in assay [18], 1.14 (inactive); in assay [19] it was 0.427. For the same molecule, the z-score in [20] is 0.71.

Regarding `CC(C)C[C@@H]1NC(=O)[C@@]23C(=O)N[C@@H](Cc4ccccc4)C2[C@H](C)[C@@]2(C)O[C@H]2C3/C=C/CC/C=C/CNC(=O)[C@@H](C)NC1=O` (stereo not given in full), the composite z-score in assay [1] was 0.298; in assay [5], 0.0315; in [6], -0.16; in the assay with Torsin-1A (Homo sapiens) [7], 0.418; with Torsin-1A (Homo sapiens) [8], -0.0123; in assay [9] it was 1.78. Besides, the composite z-score in assay [11] was -0.0984. The z-score in assay [2] was -2.4 (inactive); in [3], 2.03 (inactive); in assay [4], -1.16 (inactive); in [10], 2.61 (inactive); in assay [12], 1.31 (inactive); in assay [13] it was 0.548 (inactive). For the same molecule, the z-score is 0.224 (inactive) in assay [14]; 0.5 (inactive) in assay [15]; 0.595 in assay [16]; 0.649 (inactive) in assay [17]; 0.24 (inactive) in assay [18]; -0.181 in assay [19]. For the same molecule, the z-score in assay [20] was 0.421.
